High-throughput results deposited in PubChem by National Center for Advancing Translational Sciences (NCATS).
Rows were chosen to be rich in hits. Some 10% of all compounds tested hit in one or more screens of this group.
KinaseGlo FLuc = Kinase-Glo luciferase inhibition (counter-screen) | Q27757 | Kinase-Glo luciferase, ATP luminescence, 8 min | Potency, µM (series often up to 38.3 µM), for inactives: at the top dose activity change, negative = inhibition, usual class: inhibitors | 200,000 tested, 0.28% active | AID 1379; active means well fitted inhibition curve with a large enough effect; inconclusive means small, poorly fitted or top-dose-only effect; further: potency means the concentration at half of the fitted maximal effect; nearly all actives have a fitted effect of over 60% in size
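Substrate mix (final 50 mM imidazole pH 7.2, 50 mM KCl, 7 mM MgCl2, 10 uM ATP, 0.01% Tween 20, 0.05% BSA) plus pin-tool compound, then Kinase-Glo detection mix; 8 min ambient, luminescence read.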
HPGD inh = HPGD (human) dehydrogenase inhibition; AID 894; purified HPGD, NADH fluorescence kinetic, PGE2 substrate; 150,000 tested, 4.3% active; Potency, µM, for inactives: top-dose activity change, negative = inhibition, actives largely listed as inhibitors; further: potency means the concentration at half of the fitted maximal effect
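NADH formation kinetics: reaction with 30 uM PGE2 and 1 mM NAD+ (final), 20 nM enzyme, Tris-HCl pH 8 with Tween 20, after 15 min compound preincubation at room temperature. Fluorescence change, last versus first of five reads.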
ALDH1A1 block = ALDH1A1 (human) enzyme inhibition; P00352; Purified ALDH1A1, NADH fluorescence, propionaldehyde substrate; Potency, µM (titrated, usually from 75.3 µM), for inactives: at the top dose activity, negative = inhibition, hits mostly inhibitors; 220,000 tested, 7.3% active; AID 1030;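 further: potency means the concentration at half of the fitted maximal effect; plate controls were no enzyme wells and a reference inhibitor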
Target sequence (P00352 whole entry, looked up): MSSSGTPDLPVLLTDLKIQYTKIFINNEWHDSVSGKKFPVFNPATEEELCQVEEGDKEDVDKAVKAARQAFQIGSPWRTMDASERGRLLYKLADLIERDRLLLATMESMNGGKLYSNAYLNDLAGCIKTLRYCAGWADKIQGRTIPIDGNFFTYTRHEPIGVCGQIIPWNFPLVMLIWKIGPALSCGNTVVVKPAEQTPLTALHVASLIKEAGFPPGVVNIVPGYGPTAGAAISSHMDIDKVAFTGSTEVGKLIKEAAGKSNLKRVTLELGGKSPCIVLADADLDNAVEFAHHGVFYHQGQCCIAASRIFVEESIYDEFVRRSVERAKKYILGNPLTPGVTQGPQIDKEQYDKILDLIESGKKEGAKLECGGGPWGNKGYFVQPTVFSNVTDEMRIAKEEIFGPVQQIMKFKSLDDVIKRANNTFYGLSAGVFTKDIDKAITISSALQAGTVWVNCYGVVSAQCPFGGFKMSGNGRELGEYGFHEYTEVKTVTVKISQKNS
PNC assembly inh = perinucleolar compartment assembly inhibition. AID 2417. PC3M PTB-GFP, PNC prevalence imaging, 16 h; active compounds read low. activity change (PNC), negative = inhibition, % at 10 µM. 140,000 tested, 3.1% active;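 active means readout at or below -70, meaning at least 70% loss of cells showing the perinucleolar compartment, a nuclear body marking cancer cells; inconclusive means readout between -30 and a set limit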;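 further: plate controls were DMSO wells for no effect and camptothecin positive control wells for full effect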
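Compounds are pinned in duplicate onto adhered PC3M cells stably expressing GFP-tagged PTB and incubated 16 h at 37 C. Cells are then fixed, nuclei stained with Hoechst, and PNC-positive cells counted.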
LMNA splice mod = changes lamin A minigene splicing in HeLa cells | AID 1487 | Potency, µM (doses to about 46.1 µM), for inactives: top-dose ratio change, negative = inhibition, actives largely listed as inhibitors | 200,000 tested, 0.01% active | HeLa LMNA splicing GFP/RFP minigene ratio, 48 h; active means well fitted inhibition curve with a large enough effect in the signal ratio, with a control signal flat, not every such curve was filed as active; inconclusive means small, poorly fitted or top-dose-only effect, or effect the other way, or a change in a side signal; the % refers to the signal ratio; further: potency means the concentration at half of the fitted maximal effect
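Read-out is the ratio of GFP to DsRed2 object intensity, acquired by 488 nm laser-scanning cytometry on HeLa lamin A-EGFP minigene reporter cells. Compound incubation 48 hrs at 37 °C in Opti-MEM with 2% FBS; DMSO 0.5% final.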
IMPase cell inh = cell-permeable inhibitors of inositol monophosphatase (IMPase); 120,000 tested, under 10 active; CHO-M1 cells, IP1 accumulation, HTRF TR-FRET ratio; P97697; inhibition (IP1 accumulation), % at 46.1 µM; AID 901; active means well fitted curve in the direction sought with a large enough effect in the signal ratio, not every such curve was filed as active; inconclusive means small, poorly fitted or top-dose-only effect, or a change in a side signal; inactive means no such curve, though single readings can be large or run the other way; the % refers to the signal ratio;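 further: cells stimulated with carbachol in lithium chloride buffer; plate controls were DMSO basal wells for no effect and reference inhibitor wells for full effect; higher means more IMPase inhibition seen as more IP1 and lower FRET ratio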
Target sequence (P97697 whole entry, looked up): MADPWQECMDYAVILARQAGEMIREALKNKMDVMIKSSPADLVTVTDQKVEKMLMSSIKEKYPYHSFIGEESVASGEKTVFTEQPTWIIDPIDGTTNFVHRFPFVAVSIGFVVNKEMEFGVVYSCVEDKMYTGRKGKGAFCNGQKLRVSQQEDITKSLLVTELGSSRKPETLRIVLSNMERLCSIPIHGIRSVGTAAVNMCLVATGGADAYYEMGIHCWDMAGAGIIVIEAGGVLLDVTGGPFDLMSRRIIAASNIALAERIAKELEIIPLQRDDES
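Elevated IP1 in lysates lowers TR-FRET signal (665/620 ratio and 620 channel reported). Cells were CHO-M1, given carbachol (50 uM as added) plus 50mM LiCl, pH 7.4, 30 min, 37C; compounds titrated up to 46 uM; AC50 by Hill equation.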
* hit, by the source's call; u = inconclusive; x = no result given; [ ] = remark or other dose. Unless noted, the call rests on the fitted dose curve; in most records, active means well fitted inhibition curve with a large enough effect (not every such curve was filed as active); inconclusive means small, poorly fitted or top-dose-only effect, or another doubt; inactive means no such curve, though single readings can be large or run the other way. Unless noted, on the % scale 0 is the no-effect control and ±100 the full control effect.

SMILES	KinaseGlo FLuc	HPGD inh	ALDH1A1 block	PNC assembly inh	LMNA splice mod	IMPase cell inh
O=C(CN1CCOCC1)Nc1scc(-c2ccccc2)c1C(=O)N1CCOCC1	-0.7%	-10.8%	-27.0%	-15.6	13.5%	-14.3
COc1cccc(NC(=O)CCSc2nc(-c3ccco3)cc(C(F)(F)F)n2)c1	x	x	x	x	x	2.8
N#Cc1nc(-c2ccc(COc3ccc(Cl)cc3)o2)oc1N1CCC(C(N)=O)CC1	x	x	x	x	2.8%[46 µM]	x
O=C(O)/C(=C\c1ccc(Cl)c([N+](=O)[O-])c1)c1ccc(S(=O)(=O)N2CCCCC2)s1	4.8%	x	0.501µM*	x	-10.4%[46 µM]	x
CC(=O)N(c1cccc(C)c1)C1SC(=O)N(c2ccccc2)C1=O (stereo not given)	x	x	8.91µM*	36.5	4.3%	8.0
COc1ccc(-n2c(=O)c(-c3ccc(Cl)cc3)nc3cnc(N4CCOCC4)nc32)cc1	0.5%	-13.1%	u	x	x	x
CC1Cc2cc(/C(O)=C3/C(=O)C(=O)N(CCN4CCOCC4)C3c3cccc(Cl)c3)ccc2O1 (stereo not given)	3.8%	28.2µM*	11.2µM*	u	0.4%	u
Cc1ccc(N(C)S(=O)(=O)c2ccc3[nH]c(=O)ccc3c2)cc1	x	x	x	x	12.0%[46 µM]	x
Cc1sc(NC(=S)Nc2ccc(F)cc2)c(C(N)=O)c1C	2.8%	x	10µM*	x	11.4%[46 µM]	x
Cc1ccc(OCC(=O)Nc2cccc(C(=O)OCc3cc(=O)n4cc(C)sc4n3)c2)cc1	x	x	x	x	12.1%[46 µM]	x
S=C(NCc1ccco1)Nc1ccc(Cl)c(Cl)c1	-0.3%	3.16µM*	25.1µM*	4.0	u	-17.7
CCN(CC)CCNc1nc(-c2cccs2)c(CC(=O)O)s1	0.3%	x	20µM*	x	0.9%[9.22 µM]	x
O=C(CSc1ccc(-c2ccco2)nn1)NC1CCCC1	-2.0%	x	35.5µM*	x	x	x
O=C(CSC1=NCCS1)NC1CCCC1	-1.6%	25.1µM*	6.7%	46.3	-0.4%[0.0737 µM]	-1.4
COc1cc2c(C=O)c3c4c(cc(OC)c(OC)c4c2cc1OC)CCN3C	-1.4%	-22.9%	u	x	x	8.4
CC(C)(C)NS(=O)(=O)c1cccc(S(=O)(=O)c2cccc(S(=O)(=O)NC(C)(C)C)c2)c1	9.7%	20µM*	4.5%	2.6	u	4.7
COc1ccc(OC)c(-n2c(SC)nnc2-c2c[nH]c3ccccc23)c1	17.7%	17.8µM*	u	14.3	-9.0%	11.9
O=C(NCCOc1ccccc1)c1ccc2c(c1)OCO2	-8.7%	-2.5%	-2.4%	7.3	1.2%	11.7
O=C(CSc1ccc(Cl)cc1)NN=C1CCCCCC1	1.4%	x	u	x	25.7%[46 µM]	x
O=C(c1csc2ccccc12)N1CCCCCC1	-0.2%	0.0126µM*	-0.3%	3.0	u	4.9
CCC(=O)N1CCc2cc(S(=O)(=O)N(C)c3cccc(C)c3)ccc21	x	x	x	x	x	-13.1
O=C(CN1CCCCC1)Nc1ccccc1-c1ccccc1	2.2%	-18.7%	18.9µM*	18.9	7.2%	16.4
C=CCSC1=NC(=O)/C(=C/c2cccs2)S1	-1.5%	31.6µM*	u	15.8	u	x
COc1ccc(CN2CCN(C(=O)c3cc(OC)c(OC)c(OC)c3)CC2)cc1OC	-1.7%	-3.4%	-11.9%	-100.0*	-11.1%	1.3
COC(=O)N1C(C)=Cc2ccccc2C1C/C(C)=C/C(C)=O (stereo not given)	1.3%	-7.7%	10.1%	x	-11.9%[9.22 µM]	x
SMILES	KinaseGlo FLuc	HPGD inh	ALDH1A1 block	PNC assembly inh	LMNA splice mod	IMPase cell inh
O=c1c2ccccc2n2c(-c3cccc(Cl)c3)nnc2n1Cc1ccccc1	0.1%	-20.4%	-8.5%	15.3	-15.6%	-5.0
CCc1nnc2c(NCc3ccc(F)cc3)nc3ccccc3n12	x	x	x	x	x	-4.0
Cc1ccc(NCc2ccc(O)c3ncccc23)cc1	-5.3%	x	3.2%	x	x	x
CN(C)/C=N/c1sc2c(c1C#N)CC(C)(C)NC2(C)C	-2.5%	-6.6%	7.3%	u	-8.2%	-6.0
COc1cc(SC)ccc1C(=O)NCc1ccccc1	-0.9%	25.1µM*	u	-16.6	-11.0%	-8.1
Cc1cc2c(c(=O)o1)C1(C(=O)N(C)c3ccccc31)C(C#N)=C(N)O2 (stereo not given)	-1.2%	-12.3%	3.4%	30.0	-5.2%	1.1
Cc1ccccc1C(=O)NCc1ccc2c(c1)CCN2C(=O)c1ccccc1	x	x	x	x	8.4%[46 µM]	x
Cc1ccc(CNC(=O)CSc2c(C(C)C)cnc3c2c(=O)n(C)c(=O)n3C)cc1	x	x	x	x	14.6%[46 µM]	x
O=C(NCCCN1CCN(c2ccc(F)cc2)CC1)c1ccc2nc(Cc3ccccc3)oc2c1	x	x	x	x	-17.8%[46 µM]	x
CCCCOC(=O)C1CN(c2ccccc2)N=C1C(=O)OCC (stereo not given)	8.4%	u	-1.6%	u	-14.0%	u
O=C(/C=C/c1ccco1)N1CCc2ccccc21	10µM*	x	u	x	-6.7%[46 µM]	x
C=CCOc1c2ccc(C(=O)NCc3ccc(OC)cc3)cc2nn1C	6.1%	u	u	-109.4*	9.7%	-2.5
CCOc1ccc(/C=N/NC(=O)c2[nH]ncc2Br)c(O)c1	11.2µM*	x	10.6%	x	u	x
CCN(CC)S(=O)(=O)c1ccc(N2CCN(S(=O)(=O)c3ccc4c(c3)OCCO4)CC2)nc1	2.5%	18.0%	-5.6%	-91.0*	u	-4.7
COc1ccc2cc3cc(C(=O)Nc4cc(OC)c(OC)c(OC)c4)oc3nc2c1	0.3%	-27.2%	u	-105.0*	-8.0%	1.1
COc1ccc(OCC(=O)Sc2ccc(C)cc2)cc1	-4.6%	14.1µM*	u	34.7	12.2%	-0.3
CN(C)CCNC(C(=O)Nc1cc(Cl)cc(Cl)c1)c1ccccc1 (stereo not given)	-3.2%	x	6.2%	x	-6.2%[46 µM]	x
N[C@@H](Cc1ncccn1)C(=O)O	-9.1%[7.66 µM]	-4.0%	-12.3%[13.5 µM]	x	x	x
CN(C)c1ccc(Nc2ncnc3c2c(-c2ccccc2)cn3-c2cccc(Cl)c2)cc1	x	x	x	x	-5.6%[46 µM]	x
COc1cccc(C(=O)NCc2ccc3[nH]c(C)cc3c2)c1	-2.8%	x	28.2µM*	x	x	x
Cc1nn(-c2ccc(C(=O)O)cc2)c(C)c1Oc1ccccc1O	2.1%	14.1µM*	8.5%	-9.6	13.4%	1.8
O=C(/C=C/c1ccc(Cl)cc1Cl)N(Cc1ccccc1)C1CCS(=O)(=O)C1 (stereo not given)	-6.6%	-1.3%	2.24µM*	40.6	7.9%	x
